Active and inactive are the calls of the source. How the calls were made is not given here.
target: fMet-Leu-Phe receptor (Homo sapiens) (UniProt P21462); test: FPR1 fluorescent ligand binding inhibitors, SAR follow-up, selectivity assay for FPRL1 ligand SAR project, cell-based, single concentration (AID 763); details: FPR1-expressing cells, stronger effect = higher value; at 5.4 µM unless noted
Sequence (P21462 whole entry, looked up): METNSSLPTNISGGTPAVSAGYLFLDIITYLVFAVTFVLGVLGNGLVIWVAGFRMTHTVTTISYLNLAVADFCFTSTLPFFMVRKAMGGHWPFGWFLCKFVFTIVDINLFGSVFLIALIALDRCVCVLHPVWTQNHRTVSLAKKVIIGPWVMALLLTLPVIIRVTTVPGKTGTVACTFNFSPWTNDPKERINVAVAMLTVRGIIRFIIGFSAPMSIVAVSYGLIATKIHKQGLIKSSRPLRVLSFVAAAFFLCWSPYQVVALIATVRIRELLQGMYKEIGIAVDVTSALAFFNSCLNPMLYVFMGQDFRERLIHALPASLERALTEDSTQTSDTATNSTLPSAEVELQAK

inhibition, inactive:
CCOc1ccc(C(=O)Nc2cc(-c3cn4cccnc4n3)ccc2OC)cc1 -6.6% [at 5.7 µM], Fc1ccc(-c2cc(C(F)(F)F)nc(N3CCN(C(c4ccccc4)c4ccccc4)CC3)n2)cc1 1.3% [at 4.5 µM], Clc1ccccc1N1CCN(c2nc(-c3ccccc3)c3cc(Br)ccc3n2)CC1 2.1% [at 4.6 µM], CC1CCc2nc(N3CCN(Cc4ccccc4)CC3)nc(C(F)(F)F)c2C1 (stereo not drawn) 4.7% [at 5.7 µM], CCCC(CCC)C(=O)Nc1cc(-c2cn3cccnc3n2)ccc1OC -2% [at 6.1 µM], COc1ccc(-c2cn3cccnc3n2)cc1NC(=O)c1ccc(F)c(F)c1 -1.7% [at 5.8 µM], CC(=O)N1CCN(c2nc(-c3ccccc3)c3cc(C)ccc3n2)CC1 -0.1% [at 6.4 µM], O=C(c1ccc(Cl)cc1)N1CCN(c2nc(-c3ccccc3)c3ccccc3n2)CC1 -1.9% [at 5.2 µM], CCOC(=O)N1CCN(c2nc(-c3ccccc3OC)cc(C(F)(F)F)n2)CC1 1%, O=C(c1cccc(F)c1)N1CCN(c2nc(-c3cccs3)cc(C(F)(F)F)n2)CC1 1.1% [at 5.1 µM], COc1ccc(-c2cn3cccnc3n2)cc1NC(=O)c1cccc(Br)c1 0.1% [at 5.3 µM], COc1ccc(CC(=O)Nc2cc(-c3cn4cccnc4n3)ccc2OC)cc1 -1.7% [at 5.7 µM], COc1cccc(C(=O)Nc2cc(-c3cn4cccnc4n3)ccc2OC)c1 1% [at 5.9 µM]
